The supplement of paper PMC11732987, “Enantioselective OTUD7B fragment discovery through chemoproteomics screening and high-throughput optimisation” (Communications Chemistry, 2025)

Experiments:
Test in all cases: log2 ratio of Biotin-Ahx-Ub-VS probe labelling (fragment/DMSO); higher = less target engagement (more negative = stronger competition), active = hit call of the paper (q ≤ 0.05, log2 ratio ≤ -1)
Conditions in all cases: compound concentration: 200 uM; treatment time: 3 h
USP34 = USP34 (UniProt Q70CQ2)
Sequence of USP34 (Q70CQ2 whole entry, the tested form may be a part): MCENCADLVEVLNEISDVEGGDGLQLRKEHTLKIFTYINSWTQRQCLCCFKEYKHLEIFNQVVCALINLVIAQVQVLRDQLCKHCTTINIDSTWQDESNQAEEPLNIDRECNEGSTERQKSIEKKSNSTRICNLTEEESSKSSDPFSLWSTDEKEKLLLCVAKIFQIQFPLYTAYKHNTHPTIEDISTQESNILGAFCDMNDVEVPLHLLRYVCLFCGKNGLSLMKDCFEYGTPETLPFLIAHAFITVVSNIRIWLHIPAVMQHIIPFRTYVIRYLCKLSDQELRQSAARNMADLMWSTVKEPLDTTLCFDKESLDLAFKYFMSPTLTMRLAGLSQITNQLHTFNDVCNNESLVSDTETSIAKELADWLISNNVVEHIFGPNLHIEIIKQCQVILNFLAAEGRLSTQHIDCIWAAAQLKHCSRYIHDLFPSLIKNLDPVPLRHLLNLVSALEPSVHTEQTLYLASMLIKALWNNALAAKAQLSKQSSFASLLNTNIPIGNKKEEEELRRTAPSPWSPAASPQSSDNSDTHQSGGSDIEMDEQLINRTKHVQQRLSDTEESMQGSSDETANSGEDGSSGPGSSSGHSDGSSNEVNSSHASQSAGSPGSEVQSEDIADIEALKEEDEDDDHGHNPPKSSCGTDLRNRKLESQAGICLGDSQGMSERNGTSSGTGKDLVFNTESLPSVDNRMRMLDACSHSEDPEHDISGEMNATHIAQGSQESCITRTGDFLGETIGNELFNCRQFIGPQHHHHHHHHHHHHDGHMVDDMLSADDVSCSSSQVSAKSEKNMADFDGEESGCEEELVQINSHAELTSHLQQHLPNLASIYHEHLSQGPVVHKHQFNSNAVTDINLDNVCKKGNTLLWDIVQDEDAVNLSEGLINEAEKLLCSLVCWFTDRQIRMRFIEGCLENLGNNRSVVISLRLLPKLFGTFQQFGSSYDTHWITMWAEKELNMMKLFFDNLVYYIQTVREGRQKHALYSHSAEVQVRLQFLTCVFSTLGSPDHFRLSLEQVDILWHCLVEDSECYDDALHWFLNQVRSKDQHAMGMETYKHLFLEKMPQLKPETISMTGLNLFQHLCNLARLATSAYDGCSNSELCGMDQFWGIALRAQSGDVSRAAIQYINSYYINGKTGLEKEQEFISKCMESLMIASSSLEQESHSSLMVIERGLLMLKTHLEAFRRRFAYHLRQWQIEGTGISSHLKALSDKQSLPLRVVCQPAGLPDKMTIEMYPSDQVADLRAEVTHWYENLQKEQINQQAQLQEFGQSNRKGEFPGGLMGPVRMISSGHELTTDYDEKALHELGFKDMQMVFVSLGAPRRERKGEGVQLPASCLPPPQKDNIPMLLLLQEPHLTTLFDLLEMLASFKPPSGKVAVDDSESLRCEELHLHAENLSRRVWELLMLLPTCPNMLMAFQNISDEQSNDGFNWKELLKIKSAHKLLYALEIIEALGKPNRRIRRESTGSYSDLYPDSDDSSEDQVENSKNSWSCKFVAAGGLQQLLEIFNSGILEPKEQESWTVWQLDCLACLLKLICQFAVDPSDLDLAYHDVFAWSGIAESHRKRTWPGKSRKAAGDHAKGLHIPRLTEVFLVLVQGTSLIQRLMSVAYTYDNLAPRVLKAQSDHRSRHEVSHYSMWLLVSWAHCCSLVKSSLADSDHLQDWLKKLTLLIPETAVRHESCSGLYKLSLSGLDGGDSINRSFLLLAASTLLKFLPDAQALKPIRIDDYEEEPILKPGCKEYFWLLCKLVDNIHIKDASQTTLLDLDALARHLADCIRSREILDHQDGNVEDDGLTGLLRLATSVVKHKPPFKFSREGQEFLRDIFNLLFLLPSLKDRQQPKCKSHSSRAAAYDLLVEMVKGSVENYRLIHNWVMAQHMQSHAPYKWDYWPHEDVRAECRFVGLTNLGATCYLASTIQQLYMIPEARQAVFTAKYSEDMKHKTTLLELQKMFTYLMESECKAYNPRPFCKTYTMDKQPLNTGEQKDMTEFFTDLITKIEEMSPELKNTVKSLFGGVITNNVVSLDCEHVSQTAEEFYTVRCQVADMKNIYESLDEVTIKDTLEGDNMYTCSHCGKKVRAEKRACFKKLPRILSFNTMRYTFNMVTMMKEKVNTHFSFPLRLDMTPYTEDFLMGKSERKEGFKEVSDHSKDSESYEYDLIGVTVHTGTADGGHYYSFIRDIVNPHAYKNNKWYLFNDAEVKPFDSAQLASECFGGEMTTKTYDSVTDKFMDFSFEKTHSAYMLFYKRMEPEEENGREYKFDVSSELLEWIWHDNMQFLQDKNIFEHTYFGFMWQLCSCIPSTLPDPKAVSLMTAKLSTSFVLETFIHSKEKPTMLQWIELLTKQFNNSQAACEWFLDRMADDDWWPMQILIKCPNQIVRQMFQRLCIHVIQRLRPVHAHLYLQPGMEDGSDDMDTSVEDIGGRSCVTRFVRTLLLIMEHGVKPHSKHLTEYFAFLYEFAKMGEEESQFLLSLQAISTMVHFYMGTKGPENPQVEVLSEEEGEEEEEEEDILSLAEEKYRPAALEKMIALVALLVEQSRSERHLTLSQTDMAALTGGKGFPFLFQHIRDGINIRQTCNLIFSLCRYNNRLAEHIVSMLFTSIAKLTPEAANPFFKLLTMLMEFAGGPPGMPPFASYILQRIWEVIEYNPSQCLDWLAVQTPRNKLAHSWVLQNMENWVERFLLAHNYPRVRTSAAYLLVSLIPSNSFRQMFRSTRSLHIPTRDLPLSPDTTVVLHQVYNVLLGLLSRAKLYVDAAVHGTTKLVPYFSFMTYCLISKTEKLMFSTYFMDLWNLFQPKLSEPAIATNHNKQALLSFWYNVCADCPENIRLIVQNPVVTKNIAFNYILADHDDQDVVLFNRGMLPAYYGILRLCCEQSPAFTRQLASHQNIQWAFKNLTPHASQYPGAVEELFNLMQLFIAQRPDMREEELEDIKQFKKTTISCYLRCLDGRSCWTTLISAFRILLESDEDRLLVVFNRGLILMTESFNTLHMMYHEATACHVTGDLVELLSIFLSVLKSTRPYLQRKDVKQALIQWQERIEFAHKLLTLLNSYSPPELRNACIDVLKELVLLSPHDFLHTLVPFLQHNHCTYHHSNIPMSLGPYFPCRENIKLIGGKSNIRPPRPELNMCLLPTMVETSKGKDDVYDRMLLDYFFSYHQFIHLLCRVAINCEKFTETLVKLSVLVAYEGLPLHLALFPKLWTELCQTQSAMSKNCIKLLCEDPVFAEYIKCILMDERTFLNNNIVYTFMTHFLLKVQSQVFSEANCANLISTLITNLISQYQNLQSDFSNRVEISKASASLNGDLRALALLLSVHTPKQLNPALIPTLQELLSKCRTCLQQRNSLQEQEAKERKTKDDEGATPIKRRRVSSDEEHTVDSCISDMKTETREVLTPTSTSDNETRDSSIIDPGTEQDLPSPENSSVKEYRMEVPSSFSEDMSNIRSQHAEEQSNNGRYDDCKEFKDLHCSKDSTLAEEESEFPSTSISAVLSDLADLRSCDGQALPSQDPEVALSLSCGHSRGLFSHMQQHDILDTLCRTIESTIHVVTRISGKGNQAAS
Outline: (§1)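 Triplicate samples of HEK293T lysate, 495 µg each, received fragment at 200 µM or vehicle for 3 h, followed by Biotin-Ahx-Ub-VS (0.5 µM final) for 1 h. After NeutrAvidin enrichment of labelled DUBs and LysC/trypsin digestion, peptides were run by diaPASEF LC-MS/MS. The values are average log2 fragment/vehicle ratios from global-median-normalised Spectronaut label-free quantities, tested by unpaired t-test on proteins having ≥2 unique peptides.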

USP36 = target: T1, USP36 (UniProt Q9P275)
T1 sequence (whole entry): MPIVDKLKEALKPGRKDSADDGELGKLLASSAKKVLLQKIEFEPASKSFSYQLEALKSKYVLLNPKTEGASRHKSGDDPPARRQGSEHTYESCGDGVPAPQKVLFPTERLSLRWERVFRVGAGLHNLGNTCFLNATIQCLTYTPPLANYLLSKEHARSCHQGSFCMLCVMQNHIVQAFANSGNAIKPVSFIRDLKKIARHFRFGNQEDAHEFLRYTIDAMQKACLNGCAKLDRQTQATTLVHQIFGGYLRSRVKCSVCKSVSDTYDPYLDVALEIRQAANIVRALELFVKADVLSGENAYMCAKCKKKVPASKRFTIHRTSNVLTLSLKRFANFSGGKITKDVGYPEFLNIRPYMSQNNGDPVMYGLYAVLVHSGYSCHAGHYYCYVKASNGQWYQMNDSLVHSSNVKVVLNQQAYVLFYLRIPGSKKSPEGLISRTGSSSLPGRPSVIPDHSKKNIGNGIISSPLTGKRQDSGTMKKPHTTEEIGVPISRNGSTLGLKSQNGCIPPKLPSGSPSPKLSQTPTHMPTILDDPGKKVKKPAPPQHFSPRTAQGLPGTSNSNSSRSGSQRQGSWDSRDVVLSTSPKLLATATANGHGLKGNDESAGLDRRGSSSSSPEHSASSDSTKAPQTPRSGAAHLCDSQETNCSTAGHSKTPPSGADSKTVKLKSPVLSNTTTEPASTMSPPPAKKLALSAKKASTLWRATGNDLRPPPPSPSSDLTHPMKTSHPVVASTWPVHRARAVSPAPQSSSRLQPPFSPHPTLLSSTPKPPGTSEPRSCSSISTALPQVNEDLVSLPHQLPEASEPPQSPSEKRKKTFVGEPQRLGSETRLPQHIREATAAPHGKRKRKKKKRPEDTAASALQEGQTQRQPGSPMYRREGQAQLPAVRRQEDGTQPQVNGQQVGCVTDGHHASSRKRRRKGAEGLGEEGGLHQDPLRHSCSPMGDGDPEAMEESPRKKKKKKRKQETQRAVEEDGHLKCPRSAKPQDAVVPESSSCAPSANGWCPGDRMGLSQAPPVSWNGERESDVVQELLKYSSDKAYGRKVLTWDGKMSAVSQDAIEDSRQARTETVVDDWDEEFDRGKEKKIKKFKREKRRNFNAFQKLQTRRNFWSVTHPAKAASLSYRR
Outline: as §1

USP38 = target: T2, USP38 (UniProt Q8NB14)
T2 sequence (whole entry): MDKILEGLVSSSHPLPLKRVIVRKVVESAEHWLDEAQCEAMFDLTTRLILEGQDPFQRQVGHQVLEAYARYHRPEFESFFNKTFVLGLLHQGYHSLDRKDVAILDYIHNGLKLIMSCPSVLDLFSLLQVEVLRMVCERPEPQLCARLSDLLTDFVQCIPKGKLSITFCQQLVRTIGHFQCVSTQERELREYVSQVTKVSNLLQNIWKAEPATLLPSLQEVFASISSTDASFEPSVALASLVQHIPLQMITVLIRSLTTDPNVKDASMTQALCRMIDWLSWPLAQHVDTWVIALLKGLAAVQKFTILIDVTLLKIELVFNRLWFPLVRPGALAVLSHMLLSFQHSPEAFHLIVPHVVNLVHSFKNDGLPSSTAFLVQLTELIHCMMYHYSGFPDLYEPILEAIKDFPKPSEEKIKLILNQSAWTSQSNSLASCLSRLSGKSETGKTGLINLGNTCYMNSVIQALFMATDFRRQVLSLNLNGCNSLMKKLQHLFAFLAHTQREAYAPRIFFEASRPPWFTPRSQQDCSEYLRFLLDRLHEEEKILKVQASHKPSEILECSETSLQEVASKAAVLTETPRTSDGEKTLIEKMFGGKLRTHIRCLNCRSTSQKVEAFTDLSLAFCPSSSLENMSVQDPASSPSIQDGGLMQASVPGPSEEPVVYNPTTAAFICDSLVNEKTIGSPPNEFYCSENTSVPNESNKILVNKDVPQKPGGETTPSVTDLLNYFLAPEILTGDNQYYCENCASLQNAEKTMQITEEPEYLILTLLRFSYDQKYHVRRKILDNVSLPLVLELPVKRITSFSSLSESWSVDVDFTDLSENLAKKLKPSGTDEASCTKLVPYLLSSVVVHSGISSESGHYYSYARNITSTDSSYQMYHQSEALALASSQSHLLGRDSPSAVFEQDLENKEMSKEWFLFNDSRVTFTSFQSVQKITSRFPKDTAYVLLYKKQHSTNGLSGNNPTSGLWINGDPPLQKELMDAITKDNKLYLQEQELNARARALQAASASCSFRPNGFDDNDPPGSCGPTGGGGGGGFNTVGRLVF
Outline: as §1

USP39 = target: T3, USP39 (UniProt Q53GS9)
T3 sequence (whole entry): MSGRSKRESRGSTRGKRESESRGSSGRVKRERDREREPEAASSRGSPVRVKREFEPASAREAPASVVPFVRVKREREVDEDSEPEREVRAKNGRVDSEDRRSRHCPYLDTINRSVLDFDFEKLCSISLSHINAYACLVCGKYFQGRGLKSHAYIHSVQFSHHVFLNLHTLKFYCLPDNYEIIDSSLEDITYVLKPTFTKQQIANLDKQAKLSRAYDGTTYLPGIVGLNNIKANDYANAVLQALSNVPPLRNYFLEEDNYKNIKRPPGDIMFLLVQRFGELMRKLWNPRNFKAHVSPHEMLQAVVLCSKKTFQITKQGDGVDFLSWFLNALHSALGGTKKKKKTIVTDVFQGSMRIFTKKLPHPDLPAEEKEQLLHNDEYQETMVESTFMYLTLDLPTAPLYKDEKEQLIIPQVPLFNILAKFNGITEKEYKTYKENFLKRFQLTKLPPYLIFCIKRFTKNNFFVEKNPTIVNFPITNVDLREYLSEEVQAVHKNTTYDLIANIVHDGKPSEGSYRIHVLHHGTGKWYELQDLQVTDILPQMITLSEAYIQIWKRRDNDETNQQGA
Outline: as §1

USP4 = target: T4, USP4 (UniProt Q13107)
T4 sequence (whole entry): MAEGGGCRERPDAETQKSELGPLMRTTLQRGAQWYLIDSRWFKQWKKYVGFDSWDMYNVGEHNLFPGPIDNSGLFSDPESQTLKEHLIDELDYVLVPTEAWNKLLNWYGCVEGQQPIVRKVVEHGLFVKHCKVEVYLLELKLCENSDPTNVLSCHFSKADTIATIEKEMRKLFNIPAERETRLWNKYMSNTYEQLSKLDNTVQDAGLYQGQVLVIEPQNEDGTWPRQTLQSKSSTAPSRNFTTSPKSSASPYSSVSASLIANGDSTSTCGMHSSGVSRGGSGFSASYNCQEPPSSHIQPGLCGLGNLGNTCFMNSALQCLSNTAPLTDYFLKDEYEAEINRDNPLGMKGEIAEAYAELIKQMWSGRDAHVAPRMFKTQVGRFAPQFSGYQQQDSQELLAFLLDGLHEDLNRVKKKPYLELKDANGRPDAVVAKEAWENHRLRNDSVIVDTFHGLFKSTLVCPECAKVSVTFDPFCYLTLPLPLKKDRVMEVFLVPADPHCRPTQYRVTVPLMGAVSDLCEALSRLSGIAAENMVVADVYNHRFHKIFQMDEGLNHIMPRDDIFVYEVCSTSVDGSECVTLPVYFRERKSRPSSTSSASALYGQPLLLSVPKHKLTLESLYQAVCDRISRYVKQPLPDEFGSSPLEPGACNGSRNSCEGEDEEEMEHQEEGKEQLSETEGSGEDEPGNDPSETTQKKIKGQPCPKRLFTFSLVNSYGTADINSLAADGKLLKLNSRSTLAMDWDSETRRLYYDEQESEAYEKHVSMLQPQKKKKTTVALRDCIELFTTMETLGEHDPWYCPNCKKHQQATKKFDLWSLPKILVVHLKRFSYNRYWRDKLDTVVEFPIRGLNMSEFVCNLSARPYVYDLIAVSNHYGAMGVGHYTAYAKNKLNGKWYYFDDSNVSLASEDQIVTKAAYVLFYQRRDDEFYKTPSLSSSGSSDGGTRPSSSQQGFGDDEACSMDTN
Outline: as §1

Measured: log2 ratio of Biotin-Ahx-Ub-VS probe labelling

CC(O)CC1CCN(C(=O)CCl)CC1 (stereo not given)
inactive: USP34 -0.0285 | USP36 -0.326 | USP38 -0.143 | USP39 -0.0644 | USP4 -0.0429
